From PubChem BioAssay
Sampled rows, rich in hits. Any-hit rate of the full collection: about 5.2%.
CR mimetic SO: yeast age-related superoxide inhibition as caloric restriction mimetic. S. cerevisiae aged cells, superoxide DHE fluorescence; active compounds read low. 330,000 tested, 0.18% active. superoxide response (% of plate mean), % at 10 µM;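 active means superoxide response under a set limit, about three screen SD below normal, cut at about 65% in these data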;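 further: yeast aged for seven days with compound at 30 °C before DHE staining; 100% = average MFI of all compound-treated wells on the plate with controls excluded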
A3A deaminase: blocks human APOBEC3A ssDNA deamination; P31941; recombinant A3A, FAM/TAMRA ssDNA deamination fluorescence; inhibition, % at 20 µM; 330,000 tested, 0.41% active;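 active means at least 40% inhibition at 20 µM here, with at most 30% in a related deaminase screen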;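 further: plate controls were A3A with DMSO for no effect and wells lacking A3A enzyme for full effect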
Target sequence (P31941 whole entry, looked up): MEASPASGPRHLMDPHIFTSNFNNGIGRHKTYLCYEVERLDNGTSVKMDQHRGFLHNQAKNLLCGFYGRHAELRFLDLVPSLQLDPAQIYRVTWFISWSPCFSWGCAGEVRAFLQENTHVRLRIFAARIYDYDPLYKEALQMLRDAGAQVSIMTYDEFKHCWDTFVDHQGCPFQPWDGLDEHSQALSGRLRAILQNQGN
M18AAP inhibitor: PfM18AAP enzyme inhibition; inhibition, % at 7.35 µM; AID 1822; 290,000 tested, 1.2% active; recombinant PfM18AAP, H-Glu-NHMec fluorogenic cleavage;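 active means inhibition above the campaign mean inhibition over all tested compounds plus 3 SD, cut at about 28% in these data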;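 further: 0% = plate median of test compound wells and 100% = 2 mM ZnCl2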
A3G deaminase: APOBEC3G (human) deaminase inhibition; inhibition, % at 20 µM; 330,000 tested, 0.28% active; recombinant A3G, ssDNA deamination FAM/TAMRA fluorescence;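 active means inhibition of at least 40% at 20 µM, with no more than 30% in the related APOBEC3A deaminase screen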;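 further: plate controls were DMSO wells with A3G for no effect and wells lacking A3G enzyme for full effect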
Target sequence (Q9HC16 whole entry, looked up): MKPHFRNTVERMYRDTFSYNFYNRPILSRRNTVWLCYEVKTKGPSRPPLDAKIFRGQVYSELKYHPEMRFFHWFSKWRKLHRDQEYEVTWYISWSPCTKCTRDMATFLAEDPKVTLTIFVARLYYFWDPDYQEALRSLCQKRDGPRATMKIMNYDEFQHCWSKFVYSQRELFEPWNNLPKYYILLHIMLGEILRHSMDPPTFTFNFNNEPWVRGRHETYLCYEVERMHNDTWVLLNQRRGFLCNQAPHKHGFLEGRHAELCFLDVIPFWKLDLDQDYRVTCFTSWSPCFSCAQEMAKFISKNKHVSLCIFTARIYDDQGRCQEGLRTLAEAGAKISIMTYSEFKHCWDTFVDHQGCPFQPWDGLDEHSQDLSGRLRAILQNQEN
NRP1-CendR mod: alters CendR peptide binding to human NRP-1; O14786; FAM-RPARPAR peptide binding to NRP-1, fluorescence polarization; inhibition, % at 25 µM; 360,000 tested, 0.85% active;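 active means inhibition or corrected inhibition above about 18%, plus a signal ratio from 0.5 to 1.5, limit read from the data, passing the limit was not always enough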
ALR inh: inhibitors of human sulfhydryl oxidase ALR; P55789; purified ALR, DTT oxidation, H2O2 HRP-luminol luminescence; inhibition, % (test concentration not listed); 290,000 tested, 3.8% active;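 active means mean replicate inhibition above about 79%, with every replicate also reaching it, limit read from the data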
APOBEC3A confirm: APOBEC3A (human) deaminase inhibition, confirmed. shares compounds with A3A deaminase. recombinant A3A, ssDNA deaminase UDG fluorescence assay. inhibition, % at 20 µM. 1,400 tested, 63% active. AID 493151;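 active means inhibition reaching a set limit, 80% of the first screen's cutoff, at 20 µM in any replicate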;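 further: plate controls were DMSO wells with A3A for no effect and wells lacking A3A enzyme for full effect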
UDG ctr A3A: inhibits UDG, flagging false APOBEC3A inhibitors; shares compounds with A3A deaminase; inhibition, % at 20 µM; UDG counterscreen, FAM/TAMRA uracil oligo fluorescence; 1,000 tested, under 10 active; AID 504714; call rule not given here
An asterisk follows results filed as active; . = no result given.

SMILES | CR mimetic SO | A3A deaminase | M18AAP inhibitor | A3G deaminase | NRP1-CendR mod | ALR inh | APOBEC3A confirm | UDG ctr A3A
CCN(CC)CCn1c(NCc2ccco2)nc2ccccc21 | 111.8 | -2.5 | 0.3 | -5.1 | 7.2 | 27.6 | . | .
CC(=O)c1ccccc1NS(=O)(=O)c1cccc2nsnc12 | 107.2 | 41.2* | -7.8 | 7.7 | 13.8 | -10.9 | 29.0* | 2.4
O=C(O)[C@H]1Cc2ccccc2CN1S(=O)(=O)c1ccc(F)cc1 | 99.7 | -0.2 | -6.7 | -2.2 | -3.9 | . | . | .
Cc1ccc(-n2c(N)c(C(=O)NCc3ccco3)sc2=S)cc1 | 107.7 | -1.2 | 5.7 | -4.3 | 21.1 | 3.5 | . | .
Cc1ccc(OC(C)C(=O)Nc2ccc(Cl)cn2)c([N+](=O)[O-])n1 (stereo not given) | 117.0 | -3.7 | . | -2.3 | 6.7 | -18.1 | . | .
CC1CCN(S(=O)(=O)c2ccc(NC(=O)CN3C(=O)NC(C)(c4ccccc4)C3=O)cc2)CC1 (stereo not given) | 104.8 | 49.0* | . | 4.5 | 0.6 | -19.7 | -3.3 | .
C[n+]1ccc(C(=O)Nc2ccccc2Cl)cc1 | 102.6 | 73.0* | -16.4 | 14.5 | 17.5 | 9.0 | 68.8* | -2.1
COc1cc(OC)c2ccc(=O)oc2c1C(CCN1CCCC1)c1ccc2c(c1)OCO2 (stereo not given) | 98.1 | 64.3* | . | 20.1 | -12.7 | . | -0.7 | .
COc1cccc(NC(=O)CN(C)C(=O)c2cccc(S(=O)(=O)Nc3ccc(C)cc3)c2)c1 | 96.2 | -4.2 | . | -5.7 | 4.0 | -0.5 | . | .
COC(=O)C1=C(C)N(Cc2ccccc2)C(=NCc2ccc(OC)cc2)N[C@H]1c1cccc(F)c1 | 86.7 | 69.8 | 1.9 | 37.3 | 12.6 | -25.5 | . | .
S=C(NCc1ccc(Cl)cc1)Nc1ccc(Cl)cc1Cl | 97.5 | -2.8 | 3.5 | -5.9 | 0.2 | . | . | .
CCOc1ccc(Br)cc1S(=O)(=O)Nc1cccc(S(=O)(=O)N2CCOCC2)c1 | . | . | . | . | 1.2 | . | . | .
CC1=C(C(=O)OCc2ccc([N+](=O)[O-])cc2)N2C(=O)C(NC(=O)Cc3ccccc3)C2SC1 (stereo not given) | 101.1 | 50.2* | 22.0 | -1.6 | 0.7 | 17.1 | 39.6* | -3.2
CCN1C(=NCC2CC2)N[C@@H](c2cccc(C(F)(F)F)c2)C(C(=O)OC)=C1C | 103.0 | 55.6* | -4.8 | 8.2 | 2.0 | -2.2 | 67.3* | 2.8
C[N+]1(CCOC(=O)C2(c3ccccc3)CCCC2)CCCCC1 | 104.3 | 64.0* | 0.5 | 23.4 | 4.6 | 1.3 | 63.3* | -3.0
CCC1=[N+](C)c2cccc3cccc(c23)N1C | 103.7 | 65.2* | 5.0 | 22.1 | 3.0 | 63.2 | 77.8* | -3.0
COc1ccc2c(/C=C/c3cc[n+](C)cc3)c[nH]c2c1 | 106.3 | 44.8* | 7.0 | 12.4 | -161.8 | -6.4 | 60.6* | 2.8
CC(=O)c1ccc(S(=O)(=O)N2Cc3ccccc3CC2C(=O)O)cc1 (stereo not given) | 96.7 | 56.4* | -12.9 | 19.1 | -25.7 | 13.2 | 56.0* | 1.9
Cc1ccc2c(c1)S/C(=C\c1cccc[n+]1C)N2CCO | 92.2 | 58.5* | 2.1 | 26.1 | -7.1 | 38.5 | 88.6* | 4.0
COc1ccc2c(c1)CCc1c(C(=O)Nc3ccn(Cc4ccc(C)cc4)n3)noc1-2 | 107.0 | -2.0 | -0.9 | -4.6 | -2.4 | -10.0 | . | .
CCCCc1ccc(NC(=S)NCC2CCCO2)cc1 (stereo not given) | 99.8 | -3.6 | 0.7 | -2.8 | -3.3 | . | . | .
O=C(CN1C(=O)NC2(CCCCC2)C1=O)NC1CCCc2ccccc21 (stereo not given) | 103.7 | -1.2 | -5.5 | -0.2 | -0.6 | . | . | .
O=C(CSc1ncnc2nc[nH]c12)Nc1ccccc1C(F)(F)F | 105.4 | 56.7* | 4.0 | 25.1 | 5.6 | -2.3 | 38.9* | -4.4
Clc1ccc(-n2nnc(-c3cccnc3)n2)cc1Cl | 100.8 | -5.9 | -5.3 | -13.5 | -1.0 | 2.7 | . | .
Cc1ccc(CNC(=O)Nc2ccccc2)n1C | 107.3 | -5.2 | 21.4 | -11.3 | -7.2 | -9.2 | . | .
SMILES | CR mimetic SO | A3A deaminase | M18AAP inhibitor | A3G deaminase | NRP1-CendR mod | ALR inh | APOBEC3A confirm | UDG ctr A3A
Cc1cc(C)n2c(SCC(=O)Nc3cc(S(=O)(=O)N(C)C)ccc3C)nnc2n1 | 93.3 | 40.1* | . | 3.0 | 18.8 | . | 23.4 | .
COc1cccc(-c2nc(CS(=O)(=O)CC(=O)NCc3ccccc3)c(C)o2)c1 | 177.0 | -1.0 | 2.1 | -6.1 | 6.7 | . | . | .
CC1(C(=O)Nc2ccc3c(c2)OCCO3)CN(S(C)(=O)=O)CC(=O)N1CCc1ccccc1 (stereo not given) | . | . | . | . | -8.7 | . | . | .
CN(C)S(=O)(=O)c1cccc(NC(=S)N/N=C/c2ccco2)c1 | 100.1 | -0.2 | 12.8 | -5.7 | -10.7 | 16.9 | . | .
Cc1ccc(NC(=S)NCCSc2ccc(Cl)cc2)c(C)c1 | 93.5 | 1.8 | -2.2 | -5.3 | -14.2 | -1.8 | . | .
CCOC(=O)C1Nc2ccc(C(=O)O)cc2C2C=CCC12 (stereo not given) | 92.0 | 81.0* | 6.0 | 27.1 | 0.6 | -21.5 | 89.0* | 1.4
Cc1noc(C)c1NC(=O)N(C)C[C@H]1Oc2c(NC(=O)c3ccncc3)cccc2C(=O)N([C@H](C)CO)C[C@@H]1C | 122.4 | 0.2 | . | -6.6 | -3.6 | -0.5 | . | .
Cc1cccc(NC(=O)CSc2ccc(C(N)=O)cc2[N+](=O)[O-])c1C | 98.9 | 44.4* | -7.3 | 23.1 | -3.8 | -0.1 | 5.6 | .
COc1ccc(/C=N/N(c2ccccc2)c2ccccc2)cc1O | 86.9 | -2.8 | 2.9 | -6.0 | -0.7 | 30.6 | . | .
C[n+]1ccccc1/C=C1\Sc2ccccc2N1CCO | 97.1 | 98.3* | 6.8 | 22.4 | 0.7 | 69.6 | 92.4* | -2.9
Cc1cc(Cl)ccc1C(=O)C1CCCN(C(=O)c2cnsn2)C1 (stereo not given) | 119.8 | 0.8 | 1.3 | -4.6 | 9.0 | -4.7 | . | .
COc1cccc(C=Nc2ccccc2C#N)c1O | 97.5 | -2.3 | 7.1 | -4.3 | -4.5 | . | . | .
O[C@@H]1C[C@H](c2ccc(Cl)cc2)N(Cc2cccs2)C[C@H]1n1cc(C2CC2)nn1 | . | . | . | . | -13.1 | . | . | .
O=C(N/N=C/c1ccncc1)c1ccccn1 | 77.8 | -0.3 | 4.1 | -5.0 | 5.5 | -17.0 | . | .
CN(C)c1ccc(O)c2c1CC1CC3C(N(C)C)C(=O)C(C(N)=O)=C(O)[C@@]3(O)C(=O)C1=C2O (stereo not given in full) | 111.5 | 40.4* | . | -2.6 | 13.2 | . | -0.9 | -2.7
Cc1ccc(N=Nc2[nH]c3ccccc3c2O)cc1 | 95.0 | 62.6* | 0.1 | 22.0 | 121.3 | -1.9 | 58.7* | -1.2
CC1(c2ccc(Cl)cc2)NC(=O)N(CC(=O)Nc2ccc(N3CCCCC3)cc2)C1=O (stereo not given) | 105.4 | 44.6* | . | -5.8 | -13.1 | 8.0 | -6.0 | -2.9
CCn1c(C)[n+](Cc2ccccc2)c2ccc(Cl)cc21 | 105.6 | 60.3* | 3.4 | 19.7 | 15.7 | -5.9 | 72.5* | -0.7
C[N+]1(C2CCC3CCCC2C3O)CCCCC1 (stereo not given) | 92.9 | 64.9* | -4.1 | 20.8 | -8.3 | -1.7 | 67.9* | 3.6
CCn1c(C)[n+](Cc2ccccc2)c2ccc(C(=O)OC)cc21 | 102.1 | 53.2* | -10.2 | 15.3 | -0.9 | 1.6 | 71.4* | 2.6
